From PubChem
NPC1 prom act: qHTS Assay for NPC1 Promoter Activators; Huh7 NPC1 promoter luciferase reporter, 24 h; Potency, µM (top dose mostly 9.22 µM), actives largely listed as activators; 320,000 tested, 2.4% active; also: nearly all actives have a fitted effect of over 60% in size
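In 1536-well qHTS, Huh7 cells harboring an NPC1 promoter–luciferase construct received compound for 24 h; activation was quantified by luminescence following luciferase reagent addition.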
ELG1 genotoxic: qHTS screen for small molecules that induce genotoxicity in human embryonic kidney (HEK293T) cells expressing luciferase-tagged ELG1. AID 504466, 2011. 330,000 tested, 1.3% active. Potency, µM (highest dose often 46 µM), usual class: activators. HEK293T ELG1-luciferase reporter, luminescence, 16 h; also: nearly all actives have a fitted effect of over 60% in size
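DMSO vehicle served as control against compound-treated ELG1-luciferase HEK293T cells; exposure lasted 16 hr at 37 °C and 5% CO2, followed by ONE-Glo luminescence detection after 30 min.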
FLuc modulator: qHTS profiling assay for firefly luciferase inhibitor/activator using purifed enzyme and Km concentrations of substrates (counterscreen for miR-21 project); Potency, µM (highest dose often 57.5 µM), actives largely listed as inhibitors; purified FLuc, Km substrates, luminescence inhibition; Luciferin 4-monooxygenase (Photinus pyralis), P08659; AID 588342, 2011; 360,000 tested, 6.9% active; also: nearly all actives have a fitted effect of over 55% in size
Target sequence (P08659 whole entry, looked up): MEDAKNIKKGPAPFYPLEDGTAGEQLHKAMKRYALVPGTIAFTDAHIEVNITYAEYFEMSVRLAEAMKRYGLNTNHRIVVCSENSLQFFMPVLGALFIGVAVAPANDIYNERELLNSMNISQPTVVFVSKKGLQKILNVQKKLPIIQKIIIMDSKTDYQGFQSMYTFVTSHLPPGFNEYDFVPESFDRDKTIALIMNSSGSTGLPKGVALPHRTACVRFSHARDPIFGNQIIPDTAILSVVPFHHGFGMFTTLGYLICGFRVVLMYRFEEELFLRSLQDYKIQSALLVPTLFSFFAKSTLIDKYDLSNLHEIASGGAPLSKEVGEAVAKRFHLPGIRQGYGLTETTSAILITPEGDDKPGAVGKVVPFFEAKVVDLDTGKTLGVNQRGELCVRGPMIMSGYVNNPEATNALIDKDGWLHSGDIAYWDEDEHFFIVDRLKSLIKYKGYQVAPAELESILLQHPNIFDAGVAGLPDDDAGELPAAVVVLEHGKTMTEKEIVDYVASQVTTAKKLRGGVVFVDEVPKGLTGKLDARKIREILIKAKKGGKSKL
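Purified P. pyralis luciferase (10nM final) with 10uM D-luciferin and 10uM ATP (Km levels) in 50mM Tris acetate pH 7.5, 10mM Mg acetate, 0.01% Tween-20, 0.05% BSA; qHTS 6-point titration, ~60 µM downward; luminescence read.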
SMN2 splice enh: qHTS Assay for Enhancers of SMN2 Splice Variant Expression; HEK293 SMN2-luciferase splicing reporter, luminescence, 30-36 h; Potency, µM (top dose mostly 46.1 µM), hits mostly activators; 210,000 tested, 2.8% active; also: nearly all actives have a fitted effect of over 55% in size
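HEK293 cells carry an SMN2 […]–luciferase reporter in which exon 7 inclusion puts luciferase in frame. Cells were plated 10-12 h before compound addition, then incubated 30-36 h at 37C. ONE-Glo luminescence was read; sodium butyrate at 4.5 mM final served as control.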
Rab9 prom act: qHTS Assay for Rab9 Promoter Activators; Huh7 Rab9 promoter-luciferase reporter, luminescence, 24 h; Potency, µM (titrated, usually from 9.22 µM), actives largely listed as activators; 320,000 tested, 2.8% active; AID 485297, 2010; also: nearly all actives have a fitted effect of over 60% in size
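Using Huh7 cells stably transfected with Rab9 promoter–luciferase, compounds were incubated 24 h at 37 °C, 5% CO2; luciferase luminescence was read 10 min after reagent addition.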
Of the large screens only hits and unclear results are named; the others gave an inactive call. Rows were chosen to be rich in hits. Some 7.4% of all compounds tested hit in one or more screens of this group. Calls follow the shape of the dose curve; as a rule, active = well fitted curve in the direction sought with a large enough effect; inconclusive = small, poorly fitted or top-dose-only effect, or another doubt; inactive = no such curve, though single readings can be large; an effect the other way counts as inactive or inconclusive.

CC(C(=O)NCc1ccccc1)n1ccc2cc(S(=O)(=O)N3CCCC3)ccc21 (configuration not stated)	none (no result: NPC1 prom act, ELG1 genotoxic, SMN2 splice enh, Rab9 prom act)
CC(=O)c1cccc(NC(=O)COC(=O)c2ccc3c(c2)OCO3)c1	none (no result: SMN2 splice enh)
COc1ccc(-c2nc(S(=O)(=O)c3ccc(C)cc3)c(NCc3ccccc3)o2)cc1	none (no result: NPC1 prom act, ELG1 genotoxic, Rab9 prom act)
COc1ccc2nc(NNC(=O)C3COc4ccccc4O3)sc2c1 (configuration not stated)	none
Cc1nc2cc(OCc3cc(C(=O)NC(C)c4cnn(C)c4)no3)ccc2s1 (configuration not stated)	FLuc modulator 17µM (no result: SMN2 splice enh)
Cc1ccc(NC(=O)c2cn(-c3cccc(C)n3)cn2)cc1	NPC1 prom act 2.8µM, ELG1 genotoxic inconclusive, FLuc modulator inconclusive, SMN2 splice enh inconclusive, Rab9 prom act 3.5µM
CCCCC(=O)Nc1nnc(S(=O)(=O)N(C)Cc2ccc(Cl)cc2)s1	none (no result: NPC1 prom act, ELG1 genotoxic, SMN2 splice enh, Rab9 prom act)
COc1c(C)cc(Br)cc1C(=O)NC(=S)Nc1ccc(Cl)c(C(=O)O)c1	FLuc modulator 24µM (no result: SMN2 splice enh)
Cc1occc1C(=O)NNC(=S)Nc1ccccc1	NPC1 prom act inconclusive, ELG1 genotoxic inconclusive, FLuc modulator inconclusive, SMN2 splice enh inconclusive, Rab9 prom act 2.51µM
CCc1ccc(NC(=O)N2CCCCCC2)cc1	NPC1 prom act 2.24µM, ELG1 genotoxic 20.6µM, FLuc modulator 13.5µM, Rab9 prom act 1.78µM (no result: SMN2 splice enh)
COCCNc1oc(/C=C/c2ccccc2)nc1C#N	NPC1 prom act inconclusive, ELG1 genotoxic 18µM, FLuc modulator 11µM, Rab9 prom act 3.5µM (no result: SMN2 splice enh)
CCCCCc1ccc(-c2nnc(N)s2)cc1	ELG1 genotoxic inconclusive, FLuc modulator 21.3µM, Rab9 prom act inconclusive (no result: SMN2 splice enh)
COc1cccc(C(=O)Oc2ccc(/C=N/Nc3ccc(C(=O)O)cc3)cc2OC)c1	NPC1 prom act 0.447µM, ELG1 genotoxic inconclusive, FLuc modulator 23.9µM, Rab9 prom act inconclusive (no result: SMN2 splice enh)
O=C(Nc1ccccc1)c1ccc(COc2ccccc2)cc1	NPC1 prom act inconclusive, Rab9 prom act inconclusive
CCOc1ccc(CCNC(=O)Cn2c(=O)c3cccn3c3ccc(F)cc32)cc1OCC	none (no result: NPC1 prom act, ELG1 genotoxic, SMN2 splice enh, Rab9 prom act)
O=C(NCc1cccnc1)c1cccc(OC2CCN(Cc3ccc(CO)o3)CC2)c1	none (no result: SMN2 splice enh)
O=C(COC(=O)CCC(=O)c1cccs1)NCCc1ccccc1	none (no result: NPC1 prom act, FLuc modulator, SMN2 splice enh, Rab9 prom act)
Cc1ccc(/C=N/Nc2ccc(F)cc2)s1	FLuc modulator inconclusive (no result: SMN2 splice enh)
Cc1ccnc(Nc2nc(-c3ccc(O)cc3)cs2)c1	NPC1 prom act 2.51µM, ELG1 genotoxic inconclusive, FLuc modulator 8.49µM, Rab9 prom act 3.16µM (no result: SMN2 splice enh)
Cc1csc(N/N=C/c2ccccc2F)n1	ELG1 genotoxic inconclusive, FLuc modulator 6µM (no result: SMN2 splice enh)
COc1ccccc1N(C)C(=O)Cn1c(=O)oc2cc(S(=O)(=O)N3CCCC3)ccc21	none (no result: NPC1 prom act, ELG1 genotoxic, Rab9 prom act)
Cc1ccc(C(=O)N/N=C\c2cccs2)cn1	FLuc modulator 23.9µM
O=C(NNC1=NS(=O)(=O)c2ccccc21)c1ccccc1	FLuc modulator 4.8µM (no result: SMN2 splice enh)
Cn1cc(-c2nc3ccccc3[nH]2)c2ccccc21	NPC1 prom act inconclusive, FLuc modulator 4.26µM, SMN2 splice enh 22.4µM, Rab9 prom act inconclusive
O=C(NCc1ccco1)c1ccc2c(c1)N(Cc1cccc(Cl)c1)C(=O)c1ccccc1S2=O (configuration not stated)	none (no result: NPC1 prom act, ELG1 genotoxic, SMN2 splice enh, Rab9 prom act)
CCN(CC(=O)Nc1ccc(NC(C)=O)cc1)C(=O)/C=C/c1cn(-c2ccccc2)nc1-c1cccs1	FLuc modulator 16.9µM, Rab9 prom act inconclusive (no result: SMN2 splice enh)
CCCN1CCN(CCCNC(=O)c2ccc3c(c2)sc2nc(-c4ccc(OCC)cc4)cn23)CC1	FLuc modulator 11µM (no result: NPC1 prom act, ELG1 genotoxic, Rab9 prom act)
O=C1C(=O)c2ccccc2C(O)=C1CCCCl	none (no result: SMN2 splice enh)
Oc1ccccc1C1NN=C(c2ccccc2)S1 (configuration not stated)	NPC1 prom act inconclusive, ELG1 genotoxic inconclusive, FLuc modulator 0.48µM, Rab9 prom act inconclusive (no result: SMN2 splice enh)
CCOc1ccc2nc(SC3CC(=O)N(c4ccc(C)cc4)C3=O)sc2c1 (configuration not stated)	none
COc1ccc2oc(=O)c(C(=O)Nc3cccc(C)c3)cc2c1	NPC1 prom act 3.98µM, ELG1 genotoxic 8.2µM, FLuc modulator 3.01µM, Rab9 prom act 1.58µM (no result: SMN2 splice enh)
COc1ccc(O)c(/C=N/n2c(-c3ccco3)csc2=Nc2cccnc2)c1	none
